D3 ag: D3 dopamine receptor (human) agonism; max activation, %; P35462; D3R DiscoveRx beta-arrestin cells, luminescence, 90 min; 0.58% of 410,000 active; in the data active = max activation above about 30%; also: 0% is about no effect
Target sequence (P35462 whole entry, looked up): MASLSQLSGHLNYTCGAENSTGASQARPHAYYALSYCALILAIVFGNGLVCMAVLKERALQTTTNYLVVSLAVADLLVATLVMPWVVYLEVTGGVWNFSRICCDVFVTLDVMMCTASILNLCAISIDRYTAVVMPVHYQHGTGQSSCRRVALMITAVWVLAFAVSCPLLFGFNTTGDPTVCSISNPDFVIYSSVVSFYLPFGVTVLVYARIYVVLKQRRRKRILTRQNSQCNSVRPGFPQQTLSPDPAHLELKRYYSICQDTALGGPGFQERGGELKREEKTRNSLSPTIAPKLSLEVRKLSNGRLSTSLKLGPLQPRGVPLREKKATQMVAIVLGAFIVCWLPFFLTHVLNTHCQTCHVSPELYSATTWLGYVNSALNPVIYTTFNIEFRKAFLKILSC
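Agonist mode: compounds and dopamine controls were applied to plated cells for 90 min at 37 degrees C after an overnight attachment at 1500 cells/well. Luminescent read-out followed 30 - 60 minutes at room temperature with DiscoveRx detection reagent.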
TSHR antag: human thyrotropin receptor antagonism; P16473; TSHR-expressing cells, TSH-stimulated cAMP HTRF, 2 h; active compounds read low; activity change, negative = inhibition, % at 11.5 µM; 0.2% of 330,000 active; AID 504810;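 active = activity change below a set negative limit, meaning inhibition stronger than a set level, cut at about -70% in these data; inconclusive = activity change between two set negative limits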; also: % is scaled to controls: 0 for no effect and ±100 for the full control effect
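TSHR-expressing cells, 200/well, pre-treated with compound, then stimulated with EC80 TSH (4nM final) for 2 hours at 37 deg C. cAMP measured by competitive HTRF: anti-cAMP cryptate antibody in lysis buffer plus cAMP-d2, read after 30 minutes at room temperature.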
D3 antag: D3 dopamine receptor (human) antagonism. AID 652054. max response, negative = inhibition, %. 2.5% of 360,000 active. P35462. D3R cells, DiscoveRx beta-arrestin luminescence, antagonist mode; active compounds read low; in the data active = max response below about -50%; inconclusive = no clear call, values can overlap the other calls; also: % is scaled to controls: 0 for no effect and ±100 for the full control effect
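Cells plated overnight at 1500 cells/well, then exposed to library compounds with dopamine controls for 90 minutes at 37 degrees C. DiscoveRx reagent added for 30–60 minutes at room temperature; luminescence read, quantitative HTS format.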
B2AR arrestin: agonists driving beta-arrestin recruitment to human beta2-adrenergic receptor. P07550. beta-arrestin recruitment to beta2AR, cell-based reporter. Potency, µM (top dose mostly 46.1 µM), for inactives: at the highest dose activation, usual class: activators. 0.02% of 330,000 active. AID 492947; active = well fitted activation curve with a large enough effect; inconclusive = small, poorly fitted or top-dose-only effect;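 also: potency is read from the fitted curve at half-maximal effect; 0% = DMSO controls and full agonism = EC100 isoproterenol or metaproterenol; nearly all actives have a fitted effect of over 65% in size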
Numbers without * were called inactive; ? = inconclusive; . = no result given. A selection: hits, their analogues and other compounds. The true share with any hit is near 2.9%.

SMILES	D3 ag	TSHR antag	D3 antag	B2AR arrestin
COc1cc2c(cc1OC)n(CC(=O)c1cccc(Cl)c1)c(=O)n1nc(CCn3nc(C)cc3C)nc21	10	.	.	.
Cc1ccc(CN(C(=O)COc2ccccc2[N+](=O)[O-])c2ccccn2)o1	38*	.	.	.
Cc1ccc(CN2CCN(CC(=O)N/N=C/c3ccccc3F)CC2)cc1	-10	-3	-23	0%
CCOc1ccc(NC(=O)c2ccc(CN3CCc4ccccc4C3)cc2)cc1	-22	-28	?	0%
O=[N+]([O-])c1ccc(C2=NN(CCO)C(=Nc3ccc(OC(F)(F)F)cc3)SC2)cc1	10	-24	-56*	-1%
COc1ccccc1-c1cc(C(=O)NC(C)c2ccccc2)no1 (centres undefined)	-29	-7	-58*	0%
CCOc1ccc(-c2cn3nc(CC(C)C)sc3n2)cc1	-12	.	.	.
O=C1CC(=O)N(CCNc2ncc(C(F)(F)F)cc2Cl)C(=O)N1	4	-1	-1	0%
Cc1ccc(NC(=O)CCN2CCC(C)CC2)cc1	-22	-2	-62*	0%
COc1cc(-c2c(-c3ccsc3)sc3ccccc23)cc(OC)c1OC	12	-3	38	0%
Cc1cc(-c2nn(-c3ccccc3F)cc2CN2CCN(c3ccccn3)CC2)c(C)s1	-19	-8	-79*	0%
CCc1ccc(NC(=O)C(=O)NCC(c2cccnc2)N2CCN(Cc3ccccc3)CC2)cc1 (centres undefined)	-12	.	.	.
O=C(c1ccc(CN2CCc3ccccc3C2)cc1)N1CCCCC1	-20	3	-73*	0%
Cc1ccc(Cc2nc3ccccc3nc2SCC(=O)NCCc2ccccc2)cc1	8	.	.	.
Cc1ccc(Nc2nnc(-c3ccc(C)c(S(=O)(=O)N4CCOCC4)c3)c3ccccc23)cc1	-15	.	.	.
CCOC(=O)c1ccc(-c2ccc(/C=N/NC(=O)CN(c3ccccc3Cl)S(C)(=O)=O)o2)cc1	44*	11	53	-1%
CCOc1ccccc1C(=O)NCCN1CCC(n2c(=O)[nH]c3ccccc32)CC1	-14	.	-29	.
COc1cc(OC)cc(C(=O)Nc2ccc(S(=O)(=O)N3CCCCC3c3cccnc3)cc2)c1 (centres undefined)	-35	.	.	.
O=C(CCc1ccccc1)NC(NC(=S)Nc1cccc(Cl)c1)C(Cl)(Cl)Cl (centres undefined)	-28	13	-29	-1%
Cc1ccc2cc3cc(C(=O)NCCCN4CCCCCC4)oc3nc2c1	-11	-2	-75*	0%
COc1cc(C(=O)Nc2ccc(-c3cc(C(F)(F)F)nn3-c3ccccc3)cc2)cc(OC)c1OC	6	.	.	.
COc1ccc(Nc2nc(-c3cccs3)cs2)c(OC)c1	-5	-5	-51*	-1%
Cc1cc(OCC(=O)Nc2cc(-c3nc4ccccc4[nH]3)ccc2C)ccc1Cl	19	.	.	.
Cc1c(C(=O)N(C)C)sc(NC(=O)c2cc([N+](=O)[O-])cc([N+](=O)[O-])c2)c1C#N	-3	-1	-91*	0%
Cc1ccc(CN2CCCn3nc(C(=O)NC(C)C)cc3C2=O)cc1	7	.	.	.
SMILES	D3 ag	TSHR antag	D3 antag	B2AR arrestin
Cc1cccnc1C(NC(=O)C1CCN(CCOc2ccc(Cl)cc2Cl)CC1)c1ccc(Cl)cc1 (centres undefined)	41*	.	36	.
CC(C)(C)OC(=O)CNC(=O)c1[nH]cnc1C(=O)NCC(=O)OCc1ccccc1	71*	-2	67	-1%
CC(C)Cc1nnc(NC(=O)CCC(=O)N2CCN(Cc3ccc(F)cc3)CC2)s1	1	12	2	0%
CCn1c(-c2nn(C)c(C)c2Cl)n[nH]c1=S	-4	5	-9	-1%
CCOC(=O)N1CCC(NCCNC(=O)c2ccccc2Cl)CC1	-2	3	?	0%
CNC(=O)c1ccc(Nc2nnc(-c3ccc(C)c(S(=O)(=O)N4CCOCC4)c3)c3ccccc23)cc1	-3	.	.	.
COc1ccc(NS(=O)(=O)c2cc(NC(=O)c3ccccn3)ccc2OC)cc1Br	-2	10	-51*	0%
CCOC(=O)C1=C(C)N=c2s/c(=C\c3ccc(OC(C)=O)c(OCC)c3)c(=O)n2C1/C=C/c1ccccc1 (centres undefined)	-5	-10	-56*	-3%
Cn1c(-c2ccc(Br)cc2)cnc1NCc1cccnc1	-3	-5	-62*	0%
Cc1cc(Cl)ccc1NC(=O)C1CCN(S(=O)(=O)c2ccc3[nH]c(=O)ccc3c2)CC1	1	.	.	.
CC(C)COc1ccc(-c2nnc(-c3ccncc3)o2)cc1	9	-4	52	0%
CN1CCN(CC(=O)N2CCn3c4c(c5cc(C6CCCCC6)ccc53)CCCC42)CC1 (centres undefined)	3	.	-65*	0%
CCNC(=O)C1CCCN(C(=O)c2cc(OC)c(OC)c(OC)c2)CC1 (centres undefined)	3	.	-14	.
CCOC(=O)C1(CCOc2ccccc2)CCN(Cc2ccc(-n3cccn3)cc2)CC1	1	-9	-71*	0%
